Screens from PubChem BioAssay.
TIM10 inh: TIM10 yeast growth inhibition; S. cerevisiae TIM10 strain growth, BacTiter-Glo luminescence, 24 h; inhibition, % at 10 µM; 330,000 compounds, 1.4% hits; AID 463195;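 active = inhibition of 40% or more at the single tested concentration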;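 also: wild-type TIM10 isogenic control strain grown at permissive 25 °C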
MPTP inh: blocks calcium-induced mitochondrial swelling | 360,000 compounds, 1.4% hits | AID 602449 | isolated mouse mitochondria, Ca2+ swelling absorbance, 30 min | inhibition, % at 10 µM;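 active = inhibition of 50% or more, scaled per plate between neutral and stimulator controls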;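 also: 0% = DMSO wells given calcium and 100% = 1 mM EGTA wells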
tim23-1 inh: tim23-1 yeast growth inhibition. S. cerevisiae tim23-1 growth, BacTiter-Glo luminescence, 24 h. inhibition, % at 20 µM. 330,000 compounds, 1.3% hits;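 active = growth inhibition of the mutant yeast at or above 50%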;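 also: temperature-sensitive mutant grown at 25 °C; plate controls were DMSO-treated mutant yeast for no effect and medium wells lacking yeast for full effect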
tim10-1 inh: tim10-1 yeast growth inhibition; AID 463190; inhibition, % at 20 µM; S. cerevisiae tim10-1 ts strain growth, BacTiter-Glo, 24 h; 330,000 compounds, 2.2% hits;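 active = inhibition of at least 40%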;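 also: mutant grown at 25 °C; 0% = DMSO wells with yeast and 100% = wells holding no yeast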
Mdm2-MdmX inh: disrupts the human Mdm2-MdmX interaction | inhibition, % at 8 µM | SaOS-2 split-luciferase Mdm2/MdmX complementation, luminescence | O15151+Q00987 | 330,000 compounds, 3% hits | AID 485346;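 active = inhibition of at least 50% at 8 µM in the primary screen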
Target sequence (O15151 whole entry, looked up): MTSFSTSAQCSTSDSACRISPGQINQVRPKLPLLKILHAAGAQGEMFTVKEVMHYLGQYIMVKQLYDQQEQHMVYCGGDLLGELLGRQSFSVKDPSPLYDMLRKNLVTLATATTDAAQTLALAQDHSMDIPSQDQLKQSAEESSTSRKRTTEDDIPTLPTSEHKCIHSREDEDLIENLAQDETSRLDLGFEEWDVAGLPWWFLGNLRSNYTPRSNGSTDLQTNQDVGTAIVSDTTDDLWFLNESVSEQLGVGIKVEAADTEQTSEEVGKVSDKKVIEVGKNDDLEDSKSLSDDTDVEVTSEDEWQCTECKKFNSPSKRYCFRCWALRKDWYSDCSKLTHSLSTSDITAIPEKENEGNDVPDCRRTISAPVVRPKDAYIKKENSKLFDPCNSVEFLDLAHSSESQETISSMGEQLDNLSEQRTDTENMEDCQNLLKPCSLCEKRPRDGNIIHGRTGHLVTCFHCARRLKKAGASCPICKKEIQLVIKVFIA
Target sequence (Q00987 whole entry, looked up): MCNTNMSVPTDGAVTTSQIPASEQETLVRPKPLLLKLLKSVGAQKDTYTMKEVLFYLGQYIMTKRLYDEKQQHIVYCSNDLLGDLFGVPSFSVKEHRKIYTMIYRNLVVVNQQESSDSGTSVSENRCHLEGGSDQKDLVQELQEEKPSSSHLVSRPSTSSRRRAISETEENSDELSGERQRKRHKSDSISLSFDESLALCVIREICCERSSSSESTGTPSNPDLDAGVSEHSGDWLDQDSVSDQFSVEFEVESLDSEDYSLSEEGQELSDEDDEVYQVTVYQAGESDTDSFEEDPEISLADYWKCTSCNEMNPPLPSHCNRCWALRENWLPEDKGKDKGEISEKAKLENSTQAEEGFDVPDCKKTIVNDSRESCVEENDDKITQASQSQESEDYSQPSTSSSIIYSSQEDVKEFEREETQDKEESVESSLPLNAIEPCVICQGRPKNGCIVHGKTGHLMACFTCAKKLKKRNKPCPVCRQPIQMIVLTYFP
tim10-1 conf: tim10-1 yeast growth inhibition, confirmed; S. cerevisiae tim10-1 ts strain growth, BacTiter-Glo, 24 h; shares compounds with tim10-1 inh; inhibition, % at 20 µM; 7,400 compounds, 56% hits; AID 463213;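 active = inhibition of yeast growth at or above a set limit in either of two repeat tests at 20 µM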;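 also: tim10-1 mutant grown at permissive 25 °C to find synthetic lethal compounds; 0% = DMSO yeast wells and 100% = medium wells without yeast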
TIM10 conf: TIM10 yeast growth inhibition, confirmed; 4,600 compounds, 63% hits; inhibition, % at 10 µM; shares compounds with TIM10 inh; S. cerevisiae tim10 strain growth, BacTiter-Glo luminescence, 24 h;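 active = inhibition of yeast growth at or above a set limit in either of two replicates at 10 µM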;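 also: this counterscreen used the strain with wild-type TIM10; 0% = yeast with DMSO and 100% = medium wells lacking yeast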
tim23-1 conf: confirmation of tim23-1 mutant yeast growth inhibitors | 4,400 compounds, 83% hits | inhibition, % at 20 µM | S. cerevisiae tim23-1 growth, BacTiter-Glo luminescence, 24 h | shares compounds with tim23-1 inh | AID 463218;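 active = inhibition above about 39% in either of two replicate wells at 20 µM, limit read from the data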;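 also: temperature-sensitive tim23-1 mutant grown at 25 °C; 0% = DMSO wells with yeast and 100% = medium wells without yeast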
* = called active by the depositor; . = no result given. Shown are actives, neighbours in structure and some others; about 6.3% of the full set was active somewhere.

SMILES | TIM10 inh | MPTP inh | tim23-1 inh | tim10-1 inh | Mdm2-MdmX inh | tim10-1 conf | TIM10 conf | tim23-1 conf
Cc1ccc(S(=O)(=O)N2C[C@H]3C(=O)C[C@@H](c4ccc(Cl)cc4)N(S(=O)(=O)c4ccc(C)cc4)[C@H]3C[C@H]2c2ccccc2)cc1 | . | 2 | . | . | . | . | . | .
COc1ccc(N=Nc2c(C)[nH]c3ccccc23)cc1 | 38 | 7 | 89* | 43* | -51 | 40* | . | 78*
O=C1C[C@@H]2c3c(cccc3CN1Cc1ccccc1F)C[C@@H](O)[C@H]2O | . | -1 | . | . | . | . | . | .
Oc1ccccc1C1Nc2cccc3cccc(c23)N1 | 46* | 3 | 77* | 52* | 1 | 52* | 44* | 74*
COc1cccc(CNC(=O)[C@H](C)NC(=O)N2CC(=O)Nc3ccccc32)c1 | . | 0 | . | . | . | . | . | .
Cc1cccc(/C(N)=N/OC(=O)Cc2cccc3ccccc23)c1 | 76* | 0 | 54* | 62* | 7 | 69* | 79* | 60*
CCOc1cc(/C=C2/C(=O)ON=C2C)ccc1OCc1ccccc1F | 24 | -1 | 58* | 52* | 24 | 25 | . | 52*
CCc1nc2ccccc2c(C(=O)Oc2cccc3cccnc23)c1C | 29 | 3 | 2 | 23 | 21 | . | . | .
C#CCNC(=O)C[C@@H]1C[C@@]2(C(=O)OC)CCCCC=C2N(Cc2ccc3c(c2)OCO3)C1=O | . | -2 | . | . | . | . | . | .
C=CCN(CC=C)c1nc2ccccc2nc1C(C#N)C(=O)OCCOC (stereo unspecified) | 41* | -3 | 59* | 67* | 22 | 72* | 55* | 66*
COc1ccc(/C=N/OCC(=O)N=Nc2c(O)[nH]c3ccc(Br)cc23)cc1 | 6 | 2 | -5 | 18 | 19 | . | . | .
Cc1nc2c(ccc3nc(NC(=O)C4CC4)sc32)s1 | 65* | 0 | 68* | 53* | 14 | 54* | 54* | 71*
COc1ccc(C(=O)c2[nH]c(N)c(C(=O)NCCc3c[nH]c4ccccc34)c2-c2c(F)cccc2Cl)cc1 | . | 1 | . | . | . | . | . | .
COc1cccc(C(O)c2nc(-c3ccc(Cl)cc3)cs2)c1 (stereo unspecified) | . | 2 | . | . | . | . | . | .
O=C1NC[C@H](CCCCN2CCN(CC3CCCCC3)C(=O)C2=O)N(Cc2ccccc2)C1=O | . | 0 | . | . | . | . | . | .
CC1=C(C(=O)N(C(C)C)C(C)C)CC(CC(=O)NC2CC2)C(=O)N1CCCN1CCCC1=O (stereo unspecified) | . | 1 | . | . | . | . | . | .
COc1ccc([C@H]2C[C@H](O)[C@@H](n3cc(-c4ccc(F)cc4)nn3)CN2C(=O)c2cccs2)cc1 | . | -1 | . | . | . | . | . | .
CCC1CCc2sc(C(=O)N3CCN(c4ccccn4)CC3)cc2C1 (stereo unspecified) | 31 | -1 | 56* | 46* | -3 | 34* | . | 56*
CCOC(=O)[C@H]1[C@H]2COc3cc(OC)ccc3[C@@H]2N2C(=O)[C@@H](CO)NC(=O)[C@@]12C | 2 | . | 11 | -2 | -32 | . | . | .
N/C(=N\OC(=O)c1cc(-c2ccccc2)nc2ccccc12)c1ccccn1 | 84* | 0 | 81* | 54* | 34 | 31* | 89* | 63*
Cc1c(C(=O)NNC(=O)c2csc(N3CCOCC3)n2)oc2ccc(Br)cc12 | . | -2 | . | . | . | . | . | .
COc1cccc(CN2c3ccc(Br)cc3C(=O)CS2(=O)=O)c1 | 32 | 2 | 57* | 40* | 8 | 38* | . | 60*
COc1ccc(O)c(-c2cc(-c3ccc(F)cc3)n[nH]2)c1 | 30 | 2 | 63* | 49* | -20 | 27 | . | 72*
CCC(C)NC(=O)c1ccc(N2CC3CC(C2)c2cccc(=O)n2C3)c(NC(=O)c2c(F)cccc2F)c1 (stereo unspecified) | . | 1 | . | . | . | . | . | .
COc1cc2ncnc(NCc3ccccc3)c2cc1OC | 3 | -2 | -51 | -18 | 33 | . | . | .
SMILES | TIM10 inh | MPTP inh | tim23-1 inh | tim10-1 inh | Mdm2-MdmX inh | tim10-1 conf | TIM10 conf | tim23-1 conf
Cc1cc2c(OCC(O)CNCc3ccco3)cccc2[nH]1 (stereo unspecified) | -2 | -1 | -2 | 11 | -23 | . | . | .
Fc1cccc(-n2cc(-c3ccccc3)c3c(=S)nc[nH]c32)c1 | 36 | 0 | 55* | 40* | 33 | 32* | . | 48*
CCCNC(=O)C1(C)CCN(C(=O)Cc2ccc3ccccc3c2)C1 (stereo unspecified) | . | 0 | . | . | . | . | . | .
N/C(CC(=O)Nc1ccc(F)c(Cl)c1)=N\OC(=O)c1cccs1 | 81* | 2 | 73* | 54* | 38 | 37* | 86* | 83*
O=C(O)C(Cc1ccccc1)N1C(=O)C2C3CCC(C3)C2C1=O (stereo unspecified) | . | 1 | . | . | . | . | . | .
COc1ccc(-c2[nH]c(-c3ccc(C)cc3)nc2SCC(=O)Nc2nccs2)cc1 | -15 | 27 | 27 | 0 | -21 | . | . | .
O=C(NC(=S)NC1CCCc2ccccc21)c1ccco1 (stereo unspecified) | 43* | 1 | 52* | 51* | -2 | 41* | 43* | 58*
CCc1ccccc1NC(=O)Nc1ccc(F)cc1F | 6 | 5 | 1 | 12 | 14 | . | . | .
CC(C)S(=O)(=O)N1CCCC(c2cc(C(=O)Nc3ccc(F)c(Cl)c3)no2)C1 (stereo unspecified) | . | 0 | . | . | . | . | . | .
Cc1nc2cc(C(=O)NCc3ccc4c(c3)OCO4)ccc2n1-c1ccc(Br)cc1 | 15 | -1 | 52* | 47* | 9 | 39* | . | 48*
Cc1ccc(-c2cc3nc(C)cc(NCc4ccco4)n3n2)cc1 | 29 | 1 | 58* | 41* | -111 | 38* | . | 55*
Cc1cc2c(cc1C)-n1nnnc1C(N1CCN(c3ncccc3C#N)CC1)C(=O)N2 (stereo unspecified) | . | 1 | . | . | . | . | . | .
CCC(C(=O)NC(C)(C)C)n1c(-c2cccc(NC(C)=O)c2)nc2ccccc21 (stereo unspecified) | . | -1 | . | . | . | . | . | .
O=C(O)c1ccc(-c2nc(-c3ccccc3)c(-c3cccs3)[nH]2)cc1 | 20 | 0 | 20 | 9 | 8 | . | . | .
CC(C)(Oc1ccc(Cl)cc1)C(=O)NCCN1C(=O)S/C(=C/c2cccnc2)C1=O | 51* | 2 | 53* | 48* | -19 | 44* | -38 | 48*
CC1=NN(c2ccccc2)C(=O)/C1=C\c1cn(CCC#N)nc1-c1ccc(Cl)cc1 | 54* | 6 | 54* | 43* | -2 | 31 | 38* | 51*
CCN(CC)CCN(Cc1cc2cc(C)cc(C)c2[nH]c1=O)C(=S)NCc1ccco1 | 0 | 0 | -1 | 14 | -12 | . | . | .
CNc1cc(CSC)nc(SCc2ccc(Cl)cc2Cl)n1 | 44* | 16 | 48 | 49* | 26 | 41* | 37* | .
CSCc1c(C(=O)OCC(=O)c2ccc[nH]2)oc2ccccc12 | 67* | 0 | 59* | 51* | 13 | 19 | 63* | 74*
Cc1cc(C)cc(NC(=O)Cn2nnc(C(=O)NCCc3ccccc3)c2N)c1 | -4 | 2 | 2 | 8 | 2 | . | . | .
O=C1c2ccccc2C(=O)c2c([N+](=O)[O-])ccc(O)c21 | 35 | 4 | 59* | 59* | 5 | 38* | . | 69*
